# Hit rate of the full screen: of about 2,400 compounds, about 1,400 (58%) were called active.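 How the source made its calls: active means inhibition of 30% or more at any tested dose; inconclusive means primary hits over the limit that were never retested; inactive means the rest.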 The set was probably picked from earlier hits. This is one part of the list.
# Assay: ADP Hunter readout inhibition without MgcRacGAP – biochemical, coupled enzyme counter-screen, artefact control for MgcRacGAP inhibitor project, dose response (AID 624351);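 further: signal is the ADP detection kit reading of free GDP without any GAP enzyme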
# Conditions: fluorescence, no MgcRacGAP; series mostly up to 80 µM
row,SMILES,IC50
1,CSC1=NN(c2ccccc2)CN(c2ccccc2)N1C,72.1 µM (active)
2,O=S(=O)(c1ccc2ccccc2c1)N1CCN(c2ccc(O)cc2)CC1,39.5 µM (active)
3,CCCCCCCCCCCCCCCC[N+](C)(C)Cc1ccc(F)cc1,inactive
4,CCCC(=O)NC(=S)Nc1cccc2c(O)cccc12,46.4 µM (active)
5,C[n+]1c(-c2ccc(C=NNC(=O)c3ccc(C(=O)NN=Cc4ccc(-c5cn6ccccc6[n+]5C)cc4)cc3)cc2)cn2ccccc21,inactive
6,O=c1c2c(nc3cc(-c4ccccc4)[nH]n13)CCS2,inactive
7,O=c1c(-c2cccc(Cl)c2)c[nH]n1-c1ccccc1,52.1 µM (active)
8,C#CCOCCOCCOCCNc1nc(N2CCN(C(=O)[C@H](CCCCN)n3cc([C@@H](N)CC(C)C)nn3)CC2)nc(N2CCN(C(=O)[C@H](CCCCN)n3cc([C@@H](N)CC(C)C)nn3)CC2)n1,inactive
9,COc1ccc2c(c1)Sc1ccccc1N2,34.1 µM (active)
10,COc1ccc2c(c1OC)C(=O)OC2CC(=O)c1ccc(O)c(O)c1 (stereo not given),58.7 µM (active)
11,O=C(c1ccccc1)c1coc2ccc(O)c(Cl)c12,77.5 µM (active)
12,CCN(CC)S(=O)(=O)c1ccc(N/N=C/c2ccc(O)cc2)nc1,38 µM (active)
13,CC1CCC/C(=C\Nc2ccc(O)cc2)C1=O (stereo not given),31.8 µM (active)
14,CC1(C)CC(=O)C(C=Nc2ccc(O)cc2)=C(O)C1,17.4 µM (active)
15,CN(C)c1ccc(N=Cc2nc(-c3ccccc3)oc2OC(=O)c2cccc(Br)c2)cc1,inactive
16,CCC(CC)N1CCN(C(=O)c2cccc(Cl)c2)CC1,inactive
17,COc1ccc(C(C#N)=C2C=CC(=NO)C=C2)cc1,57.4 µM (active)
18,CCN(CC)c1ccc(C(=C2C=CC(=[N+](CC)CC)C=C2)c2ccc(N(CC)CC)cc2)cc1,45.3 µM (active)
19,CCCCN(CC)CCNC(=O)c1cc2c(-c3ccc(Cl)cc3)nn(C)c2s1,inactive
20,O=c1c2ccccc2sn1-c1cccc(Cl)c1,inactive
21,CN1CCN(C=NC2=NN(c3cccc(C(F)(F)F)c3)CC2)CC1,34.1 µM (active)
22,O=C1OCC/C1=C\c1ccc(O)cc1,27.6 µM (active)
23,O=[N+]([O-])c1cccc(/C=N/n2c(-c3cccnc3)n[nH]c2=S)c1,24.9 µM (active)
24,CCN(CC)S(=O)(=O)c1cccc(C(=O)N/N=C/c2ccc(OC)c(O)c2)c1,81.2 µM (active)
25,COc1cc(/C=N/NC(=O)NC23CC4CC(CC(C4)C2)C3)ccc1O,56.2 µM (active)
26,Nc1ccccc1Nc1ccccc1,34 µM (active)
27,C=CCn1c(CNc2ccccc2)nnc1SCC(=O)N/N=C/c1ccc(O)cc1O,79.7 µM (active)
28,CCOc1cc(/C=N/n2cnnc2)ccc1O,34 µM (active)

row,SMILES,IC50
1,Cc1nonc1C(=O)N/N=C/c1ccc(O)c(O)c1,17.7 µM (active)
2,COc1ccc2c3c(cccc13)N(C)N=C2C,inactive
3,Cc1ccccc1N1C(S)=C(C#N)C(=O)NC1c1cccs1 (stereo not given),inactive
4,COc1cccc(CN2CCN(Cc3cc(OC)c(OC)c(OC)c3)CC2)c1OC,inactive
5,O=C(O)c1ccc2nc(-c3ccco3)c(-c3ccco3)nc2c1,inactive
6,CN(C)c1ccc(Nc2ccc([N+](=O)[O-])cn2)cc1,70.9 µM (active)
7,N#CC1=C(S)N(c2ccccc2)C2(CCCCC2)NC1=O,inactive
8,CCc1nc(Nc2ccc(O)cc2)c2oc3ccccc3c2n1,19.4 µM (active)
9,N=C(N)c1ccc(N=Nc2c(O)ccc3c2[nH]c2ccccc23)cc1,18 µM (active)
10,COc1ccc(/C=N/Nc2ncnc3sc4c(c23)CCCC4)cc1O,69.1 µM (active)
11,O=C(CNCc1ccco1)Nc1ccc(N2CCCCCC2)cc1,inactive
12,O=C(CNCc1ccc(Cl)cc1)Nc1ccc2c(c1)OCCO2,inactive
13,CCN(c1ccccc1)S(=O)(=O)c1ccc(OC)c(NC(=O)CNCCc2ccccc2)c1,inactive
14,COc1cccc2c3cccc(OC)c3c3[nH]cnc3c12,inactive
15,O=C(N/N=C/c1ccc(O)c(O)c1)c1ccc(-n2cnnn2)cc1,18.7 µM (active)
16,COc1cccc(CNc2ccc3[nH]c(=O)[nH]c3c2)c1OCc1ccccc1Cl,83.9 µM (active)
17,COc1ccc(NCCC(O)c2ccc(Cl)cc2)cc1 (stereo not given),28 µM (active)
18,COc1cccc(-c2cc(C(=O)N3CCN(c4ccc(F)cc4)CC3)no2)c1,inactive
19,Cc1ccc(Nc2n[nH]c(=S)s2)cc1F,50.3 µM (active)
20,N/C(=N\N=C\c1ccc(O)cc1)c1nonc1N,31.1 µM (active)
21,Cc1ccc(O)c(C=Nc2ccc3[nH]ncc3c2)c1,34.5 µM (active)
22,COc1cc2c(cc1NC(=S)Nc1ccccc1C)oc1ccccc12,41.1 µM (active)
23,Nc1ccc(N2CCCCC2)c(Cl)c1,37.9 µM (active)
24,COc1cc(C=C2C(=O)c3ccccc3C2=O)cc(OC)c1OC,inactive
25,Cc1cc(-c2n[nH]c(=S)n2/N=C/c2ccc(Br)s2)n[nH]1,80.5 µM (active)
26,O=C(CN1CCN(c2ccc(O)cc2)CC1)Nc1ccccc1C(=O)NCCc1ccccc1,32.9 µM (active)
27,Cc1cccc(N2C(=O)/C(=C\c3ccc(C(=O)O)cc3)c3ccccc3C2=O)c1,inactive

# From PubChem BioAssay AID624351 (Southern Research Specialized Biocontainment Screening …, 2012)
